# In article PMC4931317:
# Biological target: U3 small nucleolar RNA-associated protein 4 (UniProt Q06679)
# Assay: cross-link between two proteins
# U3 small nucleolar RNA-associated protein 4, sequence (Q06679 whole entry): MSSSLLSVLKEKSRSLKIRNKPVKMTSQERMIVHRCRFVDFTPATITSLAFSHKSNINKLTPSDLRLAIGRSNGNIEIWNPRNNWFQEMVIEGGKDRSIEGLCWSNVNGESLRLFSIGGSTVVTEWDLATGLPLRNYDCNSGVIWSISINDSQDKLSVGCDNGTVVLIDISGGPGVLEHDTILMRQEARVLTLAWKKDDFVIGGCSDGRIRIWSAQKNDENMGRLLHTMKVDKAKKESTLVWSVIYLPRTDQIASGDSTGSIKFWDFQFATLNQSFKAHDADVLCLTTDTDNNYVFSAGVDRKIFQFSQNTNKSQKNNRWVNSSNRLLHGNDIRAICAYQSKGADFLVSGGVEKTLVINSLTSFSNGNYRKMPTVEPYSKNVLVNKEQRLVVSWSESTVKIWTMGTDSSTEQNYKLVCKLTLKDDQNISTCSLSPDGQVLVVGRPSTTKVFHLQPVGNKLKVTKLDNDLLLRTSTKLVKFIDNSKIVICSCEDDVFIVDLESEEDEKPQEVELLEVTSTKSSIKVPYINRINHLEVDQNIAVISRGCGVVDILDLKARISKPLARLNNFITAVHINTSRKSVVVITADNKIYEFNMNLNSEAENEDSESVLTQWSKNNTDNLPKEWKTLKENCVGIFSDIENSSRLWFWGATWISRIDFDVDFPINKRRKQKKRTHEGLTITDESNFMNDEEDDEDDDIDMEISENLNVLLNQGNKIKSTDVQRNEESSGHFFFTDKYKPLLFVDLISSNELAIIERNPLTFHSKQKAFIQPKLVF
substance,measurement,value
"U3 small nucleolar RNA-associated protein 8, P53276",listed as a hit,yes
